From ChEMBL document CHEMBL1961873, “Compounds: GSK PKIS; Assays: Nanosyn kinase panel” (2012) come the findings set out here.

The target in test [1] is Dual specificity protein kinase CLK3 (Homo sapiens) (UniProt P49761). The following applies: at 1 µM.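 Note: each value is the mean inhibition of CLK3.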
The target in test [2] is Dual specificity tyrosine-phosphorylation-regulated kinase 1A (Homo sapiens) (UniProt Q13627). The following applies: at 0.1 µM.
The target is the same in test [3]. The following applies: at 1 µM.
Test [4] has as its target Dual specificity tyrosine-phosphorylation-regulated kinase 1B (Homo sapiens) (UniProt Q9Y463). The following applies: at 0.1 µM.
The target is the same in test [5]. The settings on record: at 1 µM.
Test [6] concerns the target T1, Dual specificity tyrosine-phosphorylation-regulated kinase 2 (Homo sapiens) (UniProt Q92630).
T1 sequence (whole entry): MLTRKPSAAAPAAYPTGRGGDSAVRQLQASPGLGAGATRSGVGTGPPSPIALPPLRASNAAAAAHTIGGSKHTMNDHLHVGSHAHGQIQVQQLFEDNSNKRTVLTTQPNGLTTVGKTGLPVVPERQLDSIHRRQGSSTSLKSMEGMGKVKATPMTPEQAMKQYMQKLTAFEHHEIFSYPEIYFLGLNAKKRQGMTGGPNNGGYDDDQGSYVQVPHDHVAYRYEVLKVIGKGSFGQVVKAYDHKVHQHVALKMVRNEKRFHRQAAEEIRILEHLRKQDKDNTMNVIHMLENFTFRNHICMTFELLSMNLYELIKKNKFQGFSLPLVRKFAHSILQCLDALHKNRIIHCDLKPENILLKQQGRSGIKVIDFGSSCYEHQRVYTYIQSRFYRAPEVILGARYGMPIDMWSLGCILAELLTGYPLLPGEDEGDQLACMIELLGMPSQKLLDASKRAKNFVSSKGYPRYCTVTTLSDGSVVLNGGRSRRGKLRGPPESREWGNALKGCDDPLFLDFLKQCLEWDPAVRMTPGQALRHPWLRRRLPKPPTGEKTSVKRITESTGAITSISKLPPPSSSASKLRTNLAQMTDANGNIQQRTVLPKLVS
The settings on record: at 0.1 µM.

Test [7] concerns the target T1, Dual specificity tyrosine-phosphorylation-regulated kinase 2 (Homo sapiens). The following applies: at 1 µM.
Test [8] concerns the target Glycogen synthase kinase-3 alpha (Homo sapiens) (UniProt P49840). The settings on record: at 0.1 µM.
Test [9] shares this target. The following applies: at 1 µM.
For test [10], the target named is Glycogen synthase kinase-3 beta (Homo sapiens) (UniProt P49841). The settings on record: at 0.1 µM.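 Note: values are mean percent inhibition of GSK3B activity, from the GSK Published Kinase Inhibitor Set (PKIS) screening dataset.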
Glycogen synthase kinase-3 beta (Homo sapiens), sequence (P49841 whole entry, looked up): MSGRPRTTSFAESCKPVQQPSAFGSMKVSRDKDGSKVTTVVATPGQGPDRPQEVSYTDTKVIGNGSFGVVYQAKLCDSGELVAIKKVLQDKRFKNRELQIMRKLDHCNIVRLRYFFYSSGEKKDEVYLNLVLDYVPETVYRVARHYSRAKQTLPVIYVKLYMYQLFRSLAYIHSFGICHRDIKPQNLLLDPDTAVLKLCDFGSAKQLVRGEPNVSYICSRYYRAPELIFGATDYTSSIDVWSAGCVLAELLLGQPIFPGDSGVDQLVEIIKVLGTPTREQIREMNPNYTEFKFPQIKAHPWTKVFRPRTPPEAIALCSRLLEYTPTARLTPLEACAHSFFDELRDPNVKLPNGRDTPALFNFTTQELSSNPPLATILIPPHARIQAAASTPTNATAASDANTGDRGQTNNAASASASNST

Several values for one entry are separate records, joined by “and”; a condition that tells them apart may be missing. Identical values can stand only once.

Dual specificity tyrosine-phosphorylation-regulated kinase 1B (Homo sapiens), sequence (Q9Y463 whole entry, looked up): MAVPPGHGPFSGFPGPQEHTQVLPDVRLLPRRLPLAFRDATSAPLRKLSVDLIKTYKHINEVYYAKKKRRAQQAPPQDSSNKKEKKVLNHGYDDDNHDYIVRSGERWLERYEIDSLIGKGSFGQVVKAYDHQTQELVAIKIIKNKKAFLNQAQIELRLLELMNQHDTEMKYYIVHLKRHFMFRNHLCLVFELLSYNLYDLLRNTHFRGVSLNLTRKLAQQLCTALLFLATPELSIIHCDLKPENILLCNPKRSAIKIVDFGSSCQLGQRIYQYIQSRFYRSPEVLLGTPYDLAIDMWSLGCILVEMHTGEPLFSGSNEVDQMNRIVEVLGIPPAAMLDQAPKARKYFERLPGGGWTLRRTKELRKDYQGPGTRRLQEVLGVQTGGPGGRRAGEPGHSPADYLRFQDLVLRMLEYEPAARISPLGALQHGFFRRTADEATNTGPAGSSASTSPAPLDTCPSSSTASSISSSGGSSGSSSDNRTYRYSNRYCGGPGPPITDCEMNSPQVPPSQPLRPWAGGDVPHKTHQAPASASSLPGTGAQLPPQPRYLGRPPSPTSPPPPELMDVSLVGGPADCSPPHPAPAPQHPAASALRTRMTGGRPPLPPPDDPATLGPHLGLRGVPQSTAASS
Dual specificity protein kinase CLK3 (Homo sapiens), sequence (P49761 whole entry, looked up): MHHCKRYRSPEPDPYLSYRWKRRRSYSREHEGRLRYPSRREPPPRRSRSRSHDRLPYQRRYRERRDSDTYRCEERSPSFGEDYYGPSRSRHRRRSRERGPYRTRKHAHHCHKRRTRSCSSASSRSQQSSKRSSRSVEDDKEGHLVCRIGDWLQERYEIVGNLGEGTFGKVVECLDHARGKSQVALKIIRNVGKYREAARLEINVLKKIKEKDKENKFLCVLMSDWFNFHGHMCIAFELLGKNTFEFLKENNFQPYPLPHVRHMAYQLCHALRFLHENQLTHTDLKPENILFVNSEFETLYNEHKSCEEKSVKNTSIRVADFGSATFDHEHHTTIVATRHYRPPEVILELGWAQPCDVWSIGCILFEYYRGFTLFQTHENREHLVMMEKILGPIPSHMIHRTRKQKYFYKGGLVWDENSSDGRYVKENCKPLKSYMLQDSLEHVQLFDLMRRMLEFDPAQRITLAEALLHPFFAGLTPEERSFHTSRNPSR
Glycogen synthase kinase-3 alpha (Homo sapiens), sequence (P49840 2-483 limits assumed): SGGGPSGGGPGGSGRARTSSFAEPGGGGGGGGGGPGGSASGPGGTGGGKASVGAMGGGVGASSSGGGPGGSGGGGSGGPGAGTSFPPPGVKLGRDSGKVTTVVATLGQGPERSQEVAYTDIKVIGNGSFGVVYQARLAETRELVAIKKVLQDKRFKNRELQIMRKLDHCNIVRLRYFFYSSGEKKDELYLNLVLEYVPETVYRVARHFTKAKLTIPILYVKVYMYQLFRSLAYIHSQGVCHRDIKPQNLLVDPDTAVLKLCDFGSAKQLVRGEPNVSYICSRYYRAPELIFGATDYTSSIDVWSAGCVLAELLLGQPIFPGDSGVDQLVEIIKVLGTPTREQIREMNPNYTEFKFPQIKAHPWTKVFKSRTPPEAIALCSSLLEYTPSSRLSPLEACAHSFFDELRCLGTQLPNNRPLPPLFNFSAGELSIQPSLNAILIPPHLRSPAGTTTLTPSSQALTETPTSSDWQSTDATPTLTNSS

As for `CC1=C(C(=O)Nc2ccc3[nH]ncc3c2)C(c2ccc(F)cc2)N=C(c2ccc(C(F)(F)F)nc2)N1` (stereo not given), the inhibition in test [1] stood at 2.08%; in test [2] it was 1.92%; in test [3], 2.39%; in test [4], 1.23%; in test [5], 1.37%; in test [6], 1.37%. For the same compound, the inhibition was 1.27% in test [7], 1.54% in [8], 4.37% in test [9] and 1.95% in test [10].

As for `N#Cc1cccc(Nc2ncc(-c3ccccc3)o2)c1`, the inhibition was 1.97% in test [1]; 1.47% in test [2]; 5.95% in test [3]; -0.09% in [4]; 3.53% in [5]; 0.71% in test [6]. Besides, the inhibition was 2.45% in test [7], 5.76% in test [8], 25.6% in test [9] and 2.85% in test [10].

Take `NS(=O)(=O)c1ccc(N/N=C2\C(=O)Nc3cccc(CCc4ccncc4)c32)cc1`: the inhibition in test [1] was 1.36%; in test [2], 1.69%; in test [3], 4.28%; in test [4], 1.6%; in test [5] it was 6.1%; in [6] it was -0.67%. The inhibition in test [7] was -1.25%; in [8], 49.5%; in test [9] it was 68%; in test [10] it was 34.1%.

Consider `CC1(C)CC(n2cnc(-c3ccc(F)cc3)c2-c2ccnc(N)n2)CC(C)(C)N1`, for which the inhibition in test [1] was determined as 1.38%; in [2], 1.54%; in [3] it was 5.47%; in test [4], 0.78%; in test [5] it was 1.31%; in [6] it was 0.23%. Moreover, the inhibition in test [7] is -0.37%; in test [8] it was 1.97%; in [9], 5.81%; in test [10] it was 1.6%.

As to `CC1=C(C(=O)Nc2ccc3[nH]nc(C)c3c2)C(c2ccc(C(F)(F)F)cc2)CC(=O)N1` (stereo not given), the inhibition in [1] amounted to 14.1%; in [2], 2.93%; in test [3], 7.46%; in test [4], 1.73%; in test [5] it was 4.23%; in test [6], 2.28%. Also, the inhibition in test [7] worked out at 3.97%; in test [8], 6.5%; in [9] it was 10.8%; in test [10], 6.08%.

Turning to `Cc1c2ccc(N(C)c3ccnc(Nc4cccc(S(N)(=O)=O)c4)n3)cc2nn1C`, the inhibition in test [1] is 1.11%; in [2], -1.03%; in [3], 1.54%; in [4], -3.31%; in [5] it was -2.73%; in test [6] it was 2.38%. Moreover, the inhibition in test [7] was 2.71%; in test [8] it was -0.44%; in test [9], 6.37%; in test [10], -0.25%.

As to `c1cnn2ncc(-c3ccnc(NCCCN4CCOCC4)n3)c2c1`, the inhibition in test [1] stood at 0.72%; in test [2], 6.3%; in test [3] it was 33.9%; in test [4] it was 6.84%; in test [5], 40.3%; in test [6], 1.99%. Besides, the inhibition in [7] amounted to 5.39%; in [8] it was 2.46%; in test [9], 13.1%; in test [10] it was 1.44%.

Take `NC(=O)c1ccc2c(-c3ccnc(NCCCO)n3)c(-c3ccc(F)cc3)nn2c1`: the inhibition in [1] stood at 2.71%; in [2], 7.25%; in test [3] it was 8.12%; in [4], 5.14%; in test [5], 5.25%; in test [6] it was 3.28%. Also, the inhibition in [7] was 5.26%; in [8], 3.74%; in [9], 19.6%; in [10] it was 7.03%.

In the case of `COc1cccc(Nc2nccc(-c3cnn4ncccc34)n2)c1`, the inhibition was determined as 65.3% in [1]; 77.4% in test [2]; 88.3% in test [3]; 81.5% in test [4]; 90% in [5]; 5.88% in test [6]. Besides, the inhibition amounted to 37.6% in test [7], 60.7% in test [8], 79.5% in test [9] and 59.7% in [10].

For the compound `Cc1cc(O)cc(C)c1/C=C/c1cncc(C(=O)OC(C)(C)C)c1`, the inhibition in test [1] turned out to be 6.2%; in test [2], 5.61%; in [3], 8.73%; in [4] it was 3.58%; in test [5], 7.3%; in test [6], 1.52%. Besides, the inhibition stood at 3.56% in [7], 4.43% in test [8], 8.44% in test [9] and 4.6% in [10].

As for `COc1cc2c(cc1Nc1nc(Nc3cccc(F)c3C(N)=O)c3cc[nH]c3n1)N(C(=O)CN1CCN(C(C)C)CC1)CC2`, the inhibition in test [1] was 1.39%; in test [2], 1.82%; in [3] it was 10.2%; in test [4] it was 3.8%; in test [5] it was 9.06%; in test [6], 2.66%. The inhibition is 5.93% in [7], 1.62% in [8], 2.06% in test [9] and 0.46% in test [10].

With `COc1ccc(-c2nn3ncccc3c2-c2ccnc(Nc3ccc(F)c(F)c3)n2)cc1`, the inhibition in [1] was 3.23%; in test [2] it was 2.77%; in test [3], 4.84%; in test [4], -0.82%; in test [5] it was 1.01%; in test [6], 2.83%. Moreover, the inhibition in test [7] stood at 3.6%; in [8], 3.2%; in test [9] it was 4.32%; in test [10] it was 3.16%.

On to `COc1cc(N2CCN(C(C)C)CC2)ccc1Nc1nc(Nc2cccc3ncccc23)c2cc[nH]c2n1`, for which the inhibition in test [1] is 1.89%; in test [2], 0.19%; in test [3], 5.87%; in test [4] it was 1.41%; in [5], 7.46%; in test [6] it was -1.54%. Further, the inhibition was -1.74% in test [7], 0.06% in [8], 3.49% in test [9] and 0.31% in [10].

As to `CCS(=O)(=O)c1ccc(OC)c(Nc2ncc(-c3cccc(F)c3)o2)c1`, the inhibition was 12.1% in test [1]; 4.83% in test [2]; 26% in [3]; 0.76% in test [4]; 12.2% in test [5]; 5.21% in test [6]. Moreover, the inhibition came to 13.7% in test [7], 2.67% in [8], 5.61% in test [9] and 2.72% in [10].

With `COc1ccc2ncn(-c3cc(O[C@H](C)c4ccccc4C(F)(F)F)c(C(N)=O)s3)c2c1`, the inhibition is 0.85% in test [1]; 0.11% in test [2]; 2.44% in test [3]; 0.37% in test [4]; 1.63% in test [5]; -0.29% in test [6]. The inhibition in [7] was 1.33%; in test [8], -0.19%; in test [9], 4.58%; in test [10], -0.14%.

With `CN1CCN(Cc2ccc(-c3cc4ncnc(Nc5ccc(OCc6cccc(F)c6)c(Cl)c5)c4s3)o2)CC1`, the inhibition in test [1] is 0.78% and 2.08%; in test [2] it was 2.29% and 3.65%; in [3] it was 3.25% and 6.67%; in [4], -1.48% and 1.67%; in [5] it was -0.65% and 3.95%; in test [6], 2.17% and 3.19%. For the same compound, the inhibition was 1.22% and 4.53% in [7]; 4.34% and 12.6% in [8]; 3.93% and 13.7% in test [9]; 2.82% and 10.6% in test [10].

In general, inhibition refers to the change of the read-out against control, counted positive when it falls.
